Data published in PubChem BioAssay.

These compounds were tested on Chordin-like protein 2 (CHRDL2) (assay: compounds binding chordin-like 2 – biochemical, small-molecule microarray, 635 nm fluorescence, primary screen (AID 1126;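 also: printed compound slides probed with Chrdl2 protein at 4 µg/mL for 1 h at 4 C; score merges 667 nm emission intensity with signal to noise over three replicate slides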)). Details: fluorescence 635 nm, higher = more signal.
With `C[C@@H]1NC(=O)[C@@H](Cc2ccccc2)NC(=O)[C@@]23C(=O)N[C@@H](Cc4ccccc4)C2[C@H](C)[C@@]2(C)O[C@H]2C3/C=C/C/C=C\CNC1=O` (stereo not given in full) the composite z-score was -0.153. With `COc1cccc(C)c1NC(=O)O[C@H]1[C@H](OC(=O)Nc2ccc3c(c2)OCO3)[C@@H](OC(=O)Nc2ccc3c(c2)OCO3)[C@@H](OC)O[C@@H]1CO` the composite z-score was 0.492. `C=C(COC)/C(=C/C[C@H](OC(=O)c1ccncc1)c1ccc(CO)o1)c1cnc2ccccc2c1` showed a composite z-score of 0.766. `CC(C)=C1C(=O)C(c2ccccc2)=C2CN3C(=O)N(CCc4ccccc4)C(=O)[C@]3(Cc3ccc(C(F)(F)F)cc3)[C@H]21` showed a composite z-score of -2.09. `CCCCNC(=O)c1ccc(C#CC(C)(C)C)c(OC(C)=O)c1` showed a composite z-score of 0.641. In the case of `C=CCC(OC(C)=O)[C@@H]1[C@@H](N(Cc2cccc3ccccc23)C(=O)Cc2ccc(OC)cc2)c2cc(OCCCO)ccc2N1C(=O)c1ccc(-c2ccccc2)cc1` (stereo not given in full), the composite z-score is reported as 0.0133. For `COc1cc(NN2C(C(O)c3ccc(N(C)C)cc3)C=CC3C(=O)N(c4ccccc4)C(=O)C32)cc(OC)c1OC` (stereo not given), the composite z-score was -0.148. `CCCC[C@@H](O)C1=C(COC)C[C@H]2C(=O)N(C)C(=O)[C@H]2[C@H]1CO` gave a composite z-score of 0.831. `CC1CC/C=C\[C@H]2OC34C=CCN(c5ccc6ccccc6c5)C(=O)[C@H]3N(CCCO)C(=O)[C@@H]4C2C(=O)O1` (stereo not given in full) showed a composite z-score of -1.77. `CC(C)C(CO)N1C(=O)[C@@H]2[C@H]3C(=O)OCC=C[C@H]3OC23C=CCN(c2ccc(Cl)cc2)C(=O)[C@@H]13` (stereo not given in full) was tested, and the composite z-score was -0.847. In the case of `CCCN1C(=O)[C@@]2(Cc3ccccc31)N=C(c1ccc(OCCCO)cc1)O[C@H]2c1ccccc1`, the composite z-score is reported as 0.201. `O=C(O)[C@@H]1[C@@H]2C(=O)N(c3ccccc3)C(=O)[C@@H]2C[C@@H]1Sc1ccccc1` was tested, and the composite z-score was -1.06. With `COCCOC(=O)N1C(=O)[C@@]2(c3cc(C#CCNC(N)=O)ccc31)[C@H](C(N)=O)[C@H]1C(=O)O[C@H](c3ccccc3)[C@H](c3ccccc3)N1[C@@H]2c1ccccc1OCCO` the composite z-score was 0.743. `COC(=O)[C@@]1(Cc2ccc(OC)cc2)[C@H]2c3cc(C(=O)N4CCCC4)n(CCO)c3C[C@H]2CN1C(=O)c1ccccc1` was tested, and the composite z-score was -0.0307. `C[N+](C)(C)CCCCCCNC(=O)[C@@H]1C[C@@H]2C(=O)N3CCC[C@H]3C(=O)N2[C@@H]1c1ccc(O)cc1` gave a composite z-score of 1.41. Work on `O=C1O[C@@H](c2ccccc2)[C@@H](c2ccccc2)N2[C@@H](c3ccc(O)cc3)[C@]3(C(=O)Nc4ccc(C#CCCO)cc43)[C@@H](C(=O)N3CCN(c4ncccn4)CC3)[C@H]12` yielded a composite z-score of 1.14. For `CC(C)c1ccc(NN2C(C(O)c3ccc(F)cc3)C=CC3C(=O)N(c4ccccc4)C(=O)C32)cc1` (stereo not given), the composite z-score was -0.0773. `C[N+](C)(C)CCCC[C@@H]1NC(=O)[C@@H]2C[C@H](C(=O)NCCCCCCN)[C@H](c3cccc(OCCO)c3)N2C1=O` was tested, and the composite z-score was 0.518. In the case of `Cc1ccc(S[C@]2(C(=O)NCC(F)(F)F)CC(=O)N(Cc3cc(C(F)(F)F)cc(C(F)(F)F)c3)[C@@H]2c2ccc(CO)cc2I)cc1`, the composite z-score is reported as -1.54. With `C=C[C@H]1C(C(=O)OCC)=CC[C@@H](c2ccccc2)N1S(=O)(=O)c1ccc(C)cc1` the composite z-score was 0.218. Work on `CCCCN1CC=CC23O[C@@H]4/C=C\CCCOC(=O)C4[C@H]2C(=O)N(CCO)[C@@H]3C1=O` (stereo not given in full) yielded a composite z-score of -1.08. `CCCCN1CC=CC23O[C@@H]4/C=C\CCC(C)OC(=O)C4[C@H]2C(=O)N(CCCO)[C@@H]3C1=O` (stereo not given in full) showed a composite z-score of -1.38. With `O=C(NCc1ccc(F)cc1)[C@H]1C[C@H]2C(=O)NCC(=O)N2[C@H]1c1ccc(O)cc1` the composite z-score was 0.491. In the case of `CCOC(=O)C[C@H]1[C@H](OC(=O)Cc2ccc3c(c2)OCO3)[C@@H](NC(=O)c2ccc3ccccc3n2)c2cc(OCCCO)ccc2N1C(=O)c1ccccc1`, the composite z-score is reported as 0.528. In the case of `COc1cc2c(cc1O)C(C1CC1)N(C)CC2` (stereo not given), the composite z-score is reported as -0.778. For `COC(=O)C1=CC(CCCO)=CC(c2cccs2)N(Cc2cccc(OC(F)(F)F)c2)C=C1C(=O)OC` (stereo not given), the composite z-score was -0.413. For `COCCCNC(=O)[C@@]1(Sc2ccc(C)cc2)CC(=O)N(C2Cc3ccccc3C2)[C@@H]1c1ccc(CO)cc1`, the composite z-score was -1.86. `CN(C)c1ccc(C(O)C2C=CC3C(=O)NC(=O)C3N2Nc2ccccn2)cc1` (stereo not given) was tested, and the composite z-score was 0.987. `COc1ccccc1CN1C(=O)c2ccccc2[C@](Cc2ccccc2I)(C(=O)O)[C@@H]1c1ccc(CO)cc1` showed a composite z-score of 0.227. In the case of `CC(C)N1CC=CC23O[C@@H]4C=CCCOC(=O)C4[C@H]2C(=O)N(CCCO)[C@@H]3C1=O` (stereo not given in full), the composite z-score is reported as -0.347. In the case of `COc1ccc(C(=O)Nc2ccc(CN3C(=O)[C@]4(O[C@H](CC(=O)N5Cc6ccccc6C[C@H]5CO)[C@@H]([Si](C)(C)c5ccc(OC)cc5)[C@@H]4C)c4ccccc43)cc2)cc1`, the composite z-score is reported as 1.14. In the case of `Cn1cccc1C(O)C1C=CC2C(=O)N(c3ccccc3)C(=O)C2N1Nc1ccccc1` (stereo not given), the composite z-score is reported as 0.352. In the case of `CCOC(=O)C[C@H]1[C@H](OC(=O)c2cc3ccccc3oc2=O)[C@@H](NC(=O)CC(C)C)c2cc(OCCCO)ccc2N1C(=O)c1ccc2ccccc2n1`, the composite z-score is reported as 0.324. Work on `CC[C@@H]1C=C(C(=O)O)[C@H](c2ccccc2)N1S(=O)(=O)c1ccc(C)cc1` yielded a composite z-score of -0.535. In the case of `C=CC[C@@H](OC(=O)Nc1ccc(SC)cc1)c1ccc(O)c(F)c1`, the composite z-score is reported as 0.268.
